An excerpt weighted towards active compounds, which were near 27% of everything screened.
CYP2C9 activ: activators of human CYP2C9; AID 1024; 96,000 tested, 1.4% active; activation factor at 5 µM; P11712; recombinant CYP2C9, luciferin-H conversion, luminescence; hits give high values; factor 1 = untreated enzyme, 0 = blocked;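 active = activation factor of 2 or more for CYP2C9 at a 5 µM dose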
Target sequence (P11712 whole entry, looked up): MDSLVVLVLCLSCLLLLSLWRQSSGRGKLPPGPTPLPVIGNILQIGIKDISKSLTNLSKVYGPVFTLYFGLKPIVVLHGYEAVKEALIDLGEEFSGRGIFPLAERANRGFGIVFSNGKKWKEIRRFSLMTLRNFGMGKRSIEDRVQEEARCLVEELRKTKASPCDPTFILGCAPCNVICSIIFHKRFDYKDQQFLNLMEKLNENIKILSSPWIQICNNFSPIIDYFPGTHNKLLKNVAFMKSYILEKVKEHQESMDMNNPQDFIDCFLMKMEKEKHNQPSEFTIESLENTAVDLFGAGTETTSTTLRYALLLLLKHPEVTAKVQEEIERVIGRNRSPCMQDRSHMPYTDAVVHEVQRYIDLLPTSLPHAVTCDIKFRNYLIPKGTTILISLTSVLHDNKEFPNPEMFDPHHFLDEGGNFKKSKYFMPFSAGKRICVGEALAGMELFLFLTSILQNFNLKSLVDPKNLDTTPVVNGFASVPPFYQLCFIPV
CYP2C19 act: increases human CYP2C19 enzyme activity; P33261; recombinant CYP2C19, luciferin-H EGE luminescence; hits give high values; 0 = fully inhibited enzyme, 1 = untreated enzyme; activation factor at 5 µM; 96,000 tested, under 10 active; AID 1025;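 active = activation factor of at least 2 at 5 µM in the primary screen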
CYP2C19 inhib: human CYP2C19 inhibition; P33261; inhibition, % at 5 µM; CYP2C19 Supersomes, luciferin-H EGE luminescence, 30 min; 96,000 tested, 21% active;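 active = CYP2C19 inhibition above a set limit at 5 µM in the primary screen, cut at about 50% in these data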
Cav32 inh: blocks human Cav3.2 T-type calcium channel | Cav3.2-expressing cells, Fluo-4 calcium fluorescence FDSS; hits give low values | B-score at 10 µM | 100,000 tested, 4% active | O95180;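 active = single-dose well whose peak fluorescence ratio is a statistical outlier from its plate by either plate-standardised score or position-corrected B-score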
CYP2C9 inhib: human CYP2C9 inhibition; AID 777; CYP2C9 Supersomes, luciferin-H conversion, luminescence; P11712; 96,000 tested, 20% active; inhibition, % at 5 µM;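 active = blocking of liver enzyme CYP2C9 beyond about 50% at 5 µM, limit read from the data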
Of the large screens only hits and unclear results are named; the others gave an inactive call.

Cc1cccc(/C=C2/S/C(=N/N=C3\CC4CCC3(C)C4(C)C)NC2=O)c1 (stereo unspecified)	none
Cc1cc(C)cc(N(CC(=O)NCCSc2ccccn2)S(=O)(=O)c2ccccc2)c1	CYP2C9 inhib 64
CCN1C/C(=C\c2cccc(C)c2)c2nc3ccccc3c(C(=O)O)c2C1	none
COc1ccc(/C=N/n2c(N)c(S(=O)(=O)c3cccs3)c3nc4ccccc4nc32)cc1OC	CYP2C9 inhib 77
Clc1cccc(CSC2=NCCCN2)c1	none (no result: CYP2C9 activ, CYP2C19 act, CYP2C19 inhib, CYP2C9 inhib)
COc1ccc(N(C(=O)C(C)C)S(=O)(=O)c2ccc3c(c2)n(C)c(=O)n3C)cc1	CYP2C9 inhib 65
Cc1noc(C)c1S(=O)(=O)N(CC(=O)N1CCCCCC1)c1ccc(C(C)C)cc1	CYP2C19 inhib 72, Cav32 inh -4.1, CYP2C9 inhib 77
CN1/C(=C\C(=O)COC(=O)CN2C(=O)C3CC=CCC3C2=O)C(C)(C)c2ccccc21 (stereo unspecified)	none
COc1c(O)cccc1[C@@H](O)C1CCN(CCc2ccc(F)cc2)CC1	none (no result: CYP2C9 activ, CYP2C19 act, CYP2C19 inhib, CYP2C9 inhib)
O=C(Nc1ncc(Cc2cccc(Cl)c2)s1)c1cccs1	none
O=C(NC1CCCc2ccccc21)C1CCN(S(=O)(=O)c2cnc[nH]2)CC1 (stereo unspecified)	CYP2C9 inhib 70
O=C(O)CCC(=O)Nc1nc2ccccc2s1	none
O=C(CC(Nc1ccccc1Cl)C(=O)OCC(=O)c1cccs1)c1ccccc1 (stereo unspecified)	CYP2C19 inhib 65, CYP2C9 inhib 62
CC(C)CC(OC(=O)c1cccs1)C(=O)NCc1ccco1 (stereo unspecified)	none
COc1ccc(C)cc1S(=O)(=O)N1CCCCC1	none (no result: CYP2C9 activ, CYP2C19 act, CYP2C19 inhib, CYP2C9 inhib)
O=C1c2[nH]nc(-c3ccccc3O)c2C(c2ccc(F)cc2)N1CC1CCCO1 (stereo unspecified)	none
Cc1ccc(Nc2nc(N)nc(CSc3nccn3C)n2)c(C)c1	none
CCc1c(C)nc(SC)n(CC#N)c1=O	none
CCOc1ccc2nc(-c3ccccc3)[nH]c2c1	none
Cc1ccccc1CNC(=O)c1ccccc1C	CYP2C19 inhib 54
COC(=O)c1ccc(CSc2nc3c(cnn3-c3ccc(Cl)cc3)c(=O)[nH]2)o1	CYP2C19 inhib 90, CYP2C9 inhib 76
C=CCN1CC(c2nc3ccccc3n2Cc2cccc3ccccc23)CC1=O (stereo unspecified)	CYP2C9 inhib 59.6
O=C(CCCn1c(=O)[nH]c2ccsc2c1=O)NCc1cccs1	none
O=C(CSc1nnc(-c2cccnc2)o1)OC1CCCCC1	none
Cc1cc(C)cc(N(CC(=O)NCc2ccco2)S(=O)(=O)c2c(C)noc2C)c1	CYP2C19 inhib 82, CYP2C9 inhib 67
CCN(CC)C(=O)C(=O)c1cccn1-c1cccc(Cl)c1C#N	CYP2C19 inhib 81
CC(C)(CNC(=O)c1cc2ccccc2o1)N1CCOCC1	none
CN(C)c1nc(N)nc(N(c2ccccc2)c2ccccc2)n1	none
Cc1c(C(=O)N2CCCCCC2)nnn1-c1nonc1N	none
Cc1cccc(-n2c(C)cc(/C=N/NC(=O)c3ccc(CN4CCOCC4)cc3)c2C)c1	CYP2C9 inhib 77
COc1ccc(CCNC(=O)CSc2nnc(-c3ccccc3)o2)cc1OC	CYP2C19 inhib 81
CCn1c(/C=N/n2cnnc2)nc2ccccc21	none
COc1ccc(-n2nnnc2-c2ccccc2)cc1	CYP2C19 inhib 75.6
O=C(C1CCCN(S(=O)(=O)c2cccnc2)C1)N1CCn2c1nc1ccccc12 (stereo unspecified)	none
CC(NC(=O)C12CC3CC(C1)CC(n1cncn1)(C3)C2)C12CC3CC(CC(C3)C1)C2 (stereo unspecified)	CYP2C19 inhib 68, CYP2C9 inhib 72
O=C(c1cccnc1)N1CCN(C(=O)c2ccccc2F)CC1	CYP2C19 inhib 51.4, CYP2C9 inhib 65.4
O=C(O)Cn1cc(F)c(=O)[nH]c1=O	none (no result: CYP2C9 activ, CYP2C19 act, CYP2C19 inhib, CYP2C9 inhib)
Cc1cccc(NCc2ccccc2O)c1	CYP2C19 inhib 92, CYP2C9 inhib 51
CSc1nc(NC(C)(C)C)nc(Oc2ccc(=O)n(C)n2)n1	none
O=P(OC1CCCCC1)(OC1CCCCC1)C(O)c1ccc(Cl)cc1Cl (stereo unspecified)	none
Cc1onc(-c2c(F)cccc2Cl)c1C(=O)N1CCN(S(C)(=O)=O)CC1	none
O=C(CCSc1nc(-c2ccc3c(c2)OCO3)cc(C(F)(F)F)n1)NCc1ccco1	CYP2C19 inhib 69, CYP2C9 inhib 65
COc1ccc(S(=O)(=O)N2CC(C(=O)O)Oc3ccc(CC(=O)O)cc32)cc1 (stereo unspecified)	none
Cn1c(CCNC(=O)c2ccccc2F)nnc1SCc1nc2ccccc2c(=O)[nH]1	CYP2C9 inhib 63.9
O=C(Nc1ccccc1F)c1ccco1	none (no result: CYP2C9 activ, CYP2C19 act, CYP2C19 inhib, CYP2C9 inhib)
CCn1c(COc2ccc(Cl)c(C)c2)nnc1SCC(=O)N1CCCC1	none
O=C1C(Cl)=C(N2CCCCC2)C(=O)N1c1ccccc1Cl	none
COC(=O)C(NC(=O)c1ccccc1)=C1CCCCC1	none (no result: Cav32 inh)
Cc1nn(-c2ccccc2)c2sc(C(=O)OCC(=O)N3CCCCC3)cc12	none
CCOC(=O)C(CO)(NC(C)=O)C(=O)OCC	none
COC(=O)CNc1nc(-c2cccnc2)nc2ccccc12	CYP2C9 inhib 56
COc1cccc(-c2nnc(SCc3ccc(C#N)cc3)n2Cc2ccco2)c1	CYP2C19 inhib 91, CYP2C9 inhib 95
c1ccc(-c2noc(CSc3nnnn3-c3ccccc3)n2)cc1	CYP2C19 inhib 63.3, Cav32 inh -4.99, CYP2C9 inhib 53.6
O=c1[nH]nnc2sc3c(c12)CCCC3	none (no result: CYP2C9 activ, CYP2C19 act, CYP2C19 inhib, CYP2C9 inhib)
CCCNC(=O)c1c(CSc2ccc(Cl)cc2)noc1C(=O)NCc1ccccc1	none (no result: CYP2C9 activ, CYP2C19 act, CYP2C19 inhib, CYP2C9 inhib)
O=C(CCS(=O)(=O)c1ccc(Br)s1)NCc1ccccc1	CYP2C19 inhib 60
C=CCn1c(SCc2ccc3nonc3c2)nnc1-c1cccs1	CYP2C19 inhib 99, CYP2C9 inhib 76
Brc1cccc(-c2nnc(SCc3ccon3)n2-c2ccccc2)c1	CYP2C19 inhib 50.4, Cav32 inh -4.59
CCOC(=O)c1c(C)[nH]c(C(=O)CN2C(=O)NC(CC)(c3ccccc3)C2=O)c1C (stereo unspecified)	CYP2C19 inhib 64, Cav32 inh -5.7, CYP2C9 inhib 67
c1ccc(Cn2cc(CNc3ccccc3)nn2)cc1	none (no result: CYP2C9 activ, CYP2C19 act, CYP2C19 inhib, CYP2C9 inhib)
CC(OC(=O)Cc1coc2cc3c(cc12)CCC3)C(=O)NCc1ccc2c(c1)OCO2 (stereo unspecified)	none
CC(C)Nc1nc(NC(C)C)nc(N(C#N)CCOc2ccc(Cl)cc2Cl)n1	Cav32 inh -5.03 (no result: CYP2C9 activ, CYP2C19 act, CYP2C19 inhib, CYP2C9 inhib)

Source: PubChem BioAssay
